RBX1-CUL1 inh = inhibitors of human ROC1-CUL1 ubiquitin ligase activity. inhibition, % at 10 µM. AID 1347404, 2020. hit rate 0.6% among 140,000. E3 ubiquitin-protein ligase RBX1 (Homo sapiens) + Cullin-1 (Homo sapiens), P62877+Q13616. in vitro K48 di-Ub FRET, acceptor:donor ratio, 45 min; in the data active = inhibition above about 25%
Target sequence (P62877 whole entry, looked up): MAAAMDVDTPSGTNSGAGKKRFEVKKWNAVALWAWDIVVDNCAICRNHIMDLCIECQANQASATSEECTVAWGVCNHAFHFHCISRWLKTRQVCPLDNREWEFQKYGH
Target sequence (Q13616 whole entry, looked up): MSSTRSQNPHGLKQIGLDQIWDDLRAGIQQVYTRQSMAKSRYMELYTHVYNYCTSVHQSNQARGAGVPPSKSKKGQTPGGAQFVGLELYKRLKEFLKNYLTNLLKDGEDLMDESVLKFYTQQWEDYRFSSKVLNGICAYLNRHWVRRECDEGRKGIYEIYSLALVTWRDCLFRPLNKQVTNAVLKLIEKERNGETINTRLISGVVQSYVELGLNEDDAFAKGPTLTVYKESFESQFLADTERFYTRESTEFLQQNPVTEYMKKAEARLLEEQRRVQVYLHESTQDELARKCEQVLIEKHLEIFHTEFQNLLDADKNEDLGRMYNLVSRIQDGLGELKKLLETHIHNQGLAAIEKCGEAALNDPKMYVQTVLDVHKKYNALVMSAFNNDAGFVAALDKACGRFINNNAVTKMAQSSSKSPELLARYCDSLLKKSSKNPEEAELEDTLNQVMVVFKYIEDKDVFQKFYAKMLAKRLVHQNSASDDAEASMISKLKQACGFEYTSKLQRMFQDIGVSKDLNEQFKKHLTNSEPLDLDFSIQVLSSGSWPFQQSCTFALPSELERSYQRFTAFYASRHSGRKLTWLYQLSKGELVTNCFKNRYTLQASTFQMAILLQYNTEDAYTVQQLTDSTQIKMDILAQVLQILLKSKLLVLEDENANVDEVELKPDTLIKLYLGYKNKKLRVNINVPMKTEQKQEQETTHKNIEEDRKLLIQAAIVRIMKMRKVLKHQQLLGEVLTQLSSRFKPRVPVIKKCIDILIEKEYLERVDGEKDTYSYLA
* hit, by the source's call. Many of the other results were omitted from the sample, so hits are more common in it than they were.

SMILES | RBX1-CUL1 inh
O=C(Nc1ccc(S(=O)(=O)Nc2ccc(Cl)nn2)cc1)c1ccc(COc2cc(Cl)ccc2Cl)o1 | 35.1*
CN1c2ccccc2N(C)C1c1cccs1 | 5.7
O=C1c2ccccc2C(=O)N1CC#Cc1ccccc1 | -7.2
Cc1[nH]n(-c2ccccc2)c(=O)c1C(c1ccccc1O)c1c(C)[nH]n(-c2ccccc2)c1=O | -6.5
O=C(NCC1(c2ccccc2)CCCC1)C(F)(F)F | -3.9
CCn1c(O)c(C=C2C(C)=Nc3ccccc32)c(=O)[nH]c1=S | -2.5
Cc1ccc(C(=O)NCC2CCCO2)cc1Cl (stereo not given) | -0.2
COc1ccccc1/C=C/C(=O)c1ccccc1 | 2.0
COc1cccc(CNC(=O)N2CCC(Cn3cc(CO)nn3)CC2)c1 | 36.0*
CCCNC(=O)N1CCN(S(=O)(=O)c2ccccc2)CC1 | 11.1
CSc1nnc(-c2ccccc2N=CC2C(=O)N(c3ccccc3)N=C2C)c(=O)[nH]1 (stereo not given) | 1.8
CCCCCCNC(=O)CSC1=N/C(=C/c2cc(Br)ccc2O)C(=O)N1CC | -2.4
Cc1[nH]n(-c2ccccc2)c(=O)c1C(C[N+](=O)[O-])c1ccc(Br)cc1 (stereo not given) | 69.7*
CCOC(=O)C1=C(C)N=c2s/c(=C\c3cc4c(cc3Br)OCO4)c(=O)n2C1c1ccc(Cl)cc1 (stereo not given) | -3.0
O=C(Cc1cccc2ccccc12)Nc1cccc(O)c1 | -1.0
CC1=NN(c2ccccc2)C(=O)C1C(c1ccccc1C(=O)O)C1C(=O)N(c2ccccc2)N=C1C (stereo not given) | -3.3
N#Cc1ccccc1CN1C(=O)S/C(=C/c2ccc(-c3ccc(Cl)c(C(=O)O)c3)o2)C1=O | 42.3*
COc1ccc(CCN(C)C(=O)CC2(c3ccccc3OC)CC(=O)N(C)C2=O)cc1OC (stereo not given) | 9.0
O=C1NC(=S)N(c2ccc(Br)cc2)C(=O)/C1=C/c1cccn1-c1ccccc1 | 1.0
CCOc1ccc2nc3cc(NC(=O)c4ccco4)ccc3c(N)c2c1 | 97.4*
CSC1=N/C(=C\c2ccc(F)cc2)C(=O)S1 | 6.6
Cc1cc(/C=C2\C(=O)NN(c3ccccc3)C2=O)c(C)n1-c1ccc(Cl)c(Cl)c1 | -0.5
O=C1CC(N2CCCCC2)C(=O)N1c1ccc(Cl)c(C(F)(F)F)c1 (stereo not given) | 4.5
CCN(CC)S(=O)(=O)c1ccc(NC(=O)c2ccccc2Oc2ccccc2)cc1 | 3.7
N=C1OC2=C(C(=O)CCC2)C(c2ccc(F)cc2)C1[N+](=O)[O-] (stereo not given) | 7.8
SMILES | RBX1-CUL1 inh
Cc1ccc(NC(=O)CN2C(=O)S/C(=C\c3ccccn3)C2=O)cc1C | -0.2
COc1ccc(C2CC(c3ccc(Br)cc3)=NN2S(C)(=O)=O)cc1 (stereo not given) | 1.5
O=c1cc(N2CCCCC2)cnn1CCn1cc(Cl)cn1 | -2.6
CC1=NN(c2ccc(Cl)c(Cl)c2)C(=O)/C1=C/c1ccc(C)cc1 | -8.1
CC(/C=C/C(=O)c1ccc(C)cc1)=C\c1ccccc1 | 0.6
O=C(CN1C(=O)S/C(=C\c2ccco2)C1=O)c1ccc(Br)cc1 | -1.2
Cn1c(=O)c2c(nc(SCC(O)COc3cccc4ccccc34)n2C)n(C)c1=O (stereo not given) | -7.4
COc1ccc2c(c1)OC(C)CN(CC(=O)NCC(c1ccc(F)cc1)N1CCCC1)C2 (stereo not given) | 14.9
Cc1ccc(/C=N/NC(=O)CSc2nnc(-c3ccc(Br)cc3)n2C)cc1 | -1.4
N#Cc1c(-c2ccccc2)c(-c2ccccc2)n(Cc2ccco2)c1NC(=O)c1cccs1 | -2.9
CCOC(=O)C1=C(C)N=c2s/c(=C/c3ccc(C(=O)O)cc3)c(=O)n2C1c1ccc(C(C)C)cc1 (stereo not given) | 89.9*
CN1C(=O)C(=O)C2c3ccccc3C(=O)c3c(Cl)cc(Cl)c1c32 (stereo not given) | 32.9*
Cc1ccc(/C=c2/sc3n(c2=O)C(c2ccc(C)cc2)C2=C(N=3)c3ccccc3CC2)cc1 (stereo not given) | 3.2
CSc1nsc(SCSc2nnc(-c3ccccc3)o2)n1 | -3.7
CCCCC1(C)OC(=O)C(=Cc2ccc3c(c2)OCO3)C(=O)O1 (stereo not given) | -4.8
O=C1ON=C(c2ccccc2)C1c1ccccc1 (stereo not given) | 5.2
COc1ccccc1-n1c(O)c(C=C2C=Nc3ccccc32)c(=O)[nH]c1=S | 15.2
O=[N+]([O-])c1cccc(-c2nc(-c3ccccc3)c(-c3cccc4ccccc34)[nH]2)c1 | -6.5
O=C(Nc1ccc(Cl)cc1)c1cc(=O)c2cc(Cl)ccc2[nH]1 | 4.0
Cc1cccc(NC(=O)CN2C(=O)S/C(=C\c3cccn3-c3cccc(C(=O)O)c3)C2=O)c1 | 9.8
CCOc1c(Cl)cc(CNc2ccc(N3CCCC3)cc2)cc1OC | 67.8*
CCc1ccc(C(=O)CC2(O)C(=O)N(Cc3cc(C(C)C)ccc3C)c3ccccc32)cc1 (stereo not given) | 5.9
O=C(CN(Cc1ccc(Cl)cc1Cl)S(=O)(=O)c1ccccc1)Nc1ccccc1Br | 11.8
NC(=O)c1sc2nnc(-c3ccco3)c(-c3ccco3)c2c1N | -6.9
O=C1NN(c2ccc(I)cc2)C(=O)/C1=C\c1ccc(O)c(O)c1 | 106.3*
SMILES | RBX1-CUL1 inh
O=C1NN(c2ccc(Cl)c(Cl)c2)C(=O)/C1=C/c1ccc(Cl)cc1Cl | 13.1
O=C1NN(c2ccccc2)C(=O)/C1=C/c1cc(Cl)ccc1OCCCOc1ccccc1 | 4.0
Fc1ccccc1-c1nn2c(-c3ccncc3)nnc2s1 | -4.2
COC(=O)c1ccc(N2NC(=O)/C(=C/c3ccc(C)cc3)C2=O)cc1 | 27.3*
O=C1SC(SCc2ccccc2Cl)=N/C1=C\c1ccc(C(=O)O)cc1 | 54.2*
FC(F)(F)c1ccc(-c2nnc(-c3ccncc3)o2)cc1 | 3.4
Cc1ncc2c(c1-c1noc(CCCc3c[nH]c4ccccc34)n1)CCNC2 | -0.2
O=C(N/N=C/c1cccs1)C1CC2CCC1C2 (stereo not given) | -3.1
O=C(NCCc1ccccc1)C1CCN(C(=O)c2ccccc2F)CC1 | 2.8
COc1ccc2c(c1)C(=O)Cc1ccccc1O2 | 67.4*
CC1=NC(=O)NC(c2ccc(N(C)C)cc2)C1C(=O)Nc1cccc(C)c1C (stereo not given) | 13.4
Cc1ccc(OCCCOc2ccccc2/C=C2\C(=O)NN(c3ccccc3)C2=O)cc1 | 35.8*
Cc1[nH]c2c(C)cc(Cl)cc2c(=O)c1CN1CCCC1 | 3.4
CSc1nn(-c2cc(Cl)nc(-c3ccccc3)n2)c(N)c1C#N | -7.5
O=C1NN(c2ccc(Cl)cc2)C(=O)/C1=C/c1ccc(Br)cc1 | 53.4*
CC(C)c1cc(/C=C2\OC(=O)c3ccccc32)cc(C(C)C)c1O | -8.9
CN(C)c1nc(SCC(N)=O)nc(N(C)C)n1 | 6.9
Cc1ccc(CNC(=O)c2cc(-c3ccc(C)o3)nc3ccccc23)cc1 | 8.5
CC(=O)C1C(=O)Oc2c(ccc3ccccc23)C1=O (stereo not given) | 39.9*

Screening data deposited in PubChem by Pan Lab, Icahn School of Medicine at Mount Sinai.
